Results as given in PubChem BioAssay (NCI).
Values joined by “and” are separate entries in the source; they are usually repeats but may differ in a detail not shown here. Identical values can stand only once. Compounds without any hit were thinned out: in the full panel of roughly 79,000, 15% have a hit. Where a structure was tested more than once in an assay, its records may differ in their call. Active and inactive are the calls of the source. Cut-off read from the data, not from the text of the source: active = growth inhibition above about 70%; inactive = the rest.

Legend:
[1] = NCI Yeast Anticancer Drug Screen. Data for the rad52 strain (AID 147);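 note: 0% = growth of vehicle-treated control cultures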; details: S. cerevisiae rad52 mutant growth inhibition, stronger effect = higher value
Summary of the method: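 Genetically altered yeast (DNA damage repair defect) treated with compound; inhibition calculated relative to vehicle.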

[2] = NCI Yeast Anticancer Drug Screen. Data for the wt1 strain (AID 149);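 note: 0% = growth of vehicle-treated wt1 cultures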; details: S. cerevisiae wt1 strain (SPY 50644) growth inhibition, stronger effect = higher value
Summary of the method: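 Yeast wt1 strain exposed to compounds; growth inhibition measured relative to vehicle-treated controls.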

[3] = NCI Yeast Anticancer Drug Screen. Data for the rad50EPP+ strain (AID 151);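 note: 0% = growth of vehicle-treated control cultures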; details: S. cerevisiae rad50 mutant strain, stronger effect = higher value
Summary of the method: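 Strain rad50EPP+; compound exposure; % growth inhibition vs vehicle.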

[4] = NCI Yeast Anticancer Drug Screen. Data for the rad50 strain (AID 155);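 note: 0% = growth of vehicle-only cultures of the same strain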; details: S. cerevisiae rad50 strain growth inhibition, stronger effect = higher value
Summary of the method: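 Yeast carrying a defined DNA repair defect were exposed to test compounds, and growth was compared with vehicle-treated controls to give percent inhibition.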

[5] = NCI Yeast Anticancer Drug Screen. Data for the mec2-1 strain (AID 157); details: S. cerevisiae mec2-1 strain, stronger effect = higher value
Summary of the method: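 Cells of the genetically defined mec2-1 yeast strain are incubated with test compound. Inhibition of growth is calculated against vehicle-treated controls.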

[6] = NCI Yeast Anticancer Drug Screen. Data for the rad14 strain (AID 159);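 note: 0% = growth of vehicle-treated control cultures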; details: S. cerevisiae rad14 strain growth inhibition, stronger effect = higher value
Summary of the method: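 Yeast cells carrying a defined DNA-repair defect were exposed to compounds, and growth inhibition was calculated relative to vehicle-treated control cultures.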

[7] = NCI Yeast Anticancer Drug Screen. Data for the sgs1 mgt1 strain (AID 161);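 note: 0% = growth of cultures given vehicle only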; details: S. cerevisiae sgs1 mgt1 strain, stronger effect = higher value
Summary of the method: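 Read-out: growth inhibition vs vehicle controls. Cells: mutant yeast strain deficient in DNA damage repair.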

[8] = NCI Yeast Anticancer Drug Screen. Data for the CLN2oe strain (AID 163);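 note: 0% = growth of vehicle-only control cultures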; details: S. cerevisiae CLN2oe strain, stronger effect = higher value
Summary of the method: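 Strain altered in cell-cycle control, incubated with compound; growth compared to solvent-treated controls.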

[9] = NCI Yeast Anticancer Drug Screen. Data for the cln2 rad14 strain (AID 165);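 note: 0% = growth equal to vehicle treated cultures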; details: S. cerevisiae cln2 rad14 strain, stronger effect = higher value
Summary of the method: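 The screen exposed genetically defined yeast (cln2 rad14) to test compounds and scored growth inhibition relative to vehicle-treated controls.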

[10] = NCI Yeast Anticancer Drug Screen. Data for the bub3 strain (AID 167); details: S. cerevisiae bub3 mutant strain, stronger effect = higher value
Summary of the method: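 Compounds were applied to a genetically altered yeast strain carrying a cell-cycle control defect. Growth inhibition was scored against vehicle-treated controls.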

[11] = NCI Yeast Anticancer Drug Screen. Data for the wt2 strain (AID 169);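 note: 0% = growth of vehicle-treated yeast cultures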; details: S. cerevisiae wt2 strain growth inhibition, stronger effect = higher value
Summary of the method: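 Steps: yeast strain treated with compound; growth recorded; inhibition calculated relative to cultures given vehicle alone.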

[12] = NCI Yeast Anticancer Drug Screen. Data for the mlh1 strain (AID 171);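 note: 0% = growth of vehicle-treated control cultures of the same strain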; details: S. cerevisiae mlh1 strain growth inhibition, stronger effect = higher value
Summary of the method: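 Yeast screen: mutant strain plus compound, growth scored against vehicle control wells.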

[13] = NCI Yeast Anticancer Drug Screen. Data for the sgs1 strain (AID 173);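 note: 0% = growth of vehicle-only control cultures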; details: S. cerevisiae sgs1 mutant, stronger effect = higher value
Summary of the method: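 Inhibition of yeast growth served as the measure. The mutant strain was treated with each compound, and growth was normalised to cultures receiving vehicle alone.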

[14] = NCI Yeast Anticancer Drug Screen. Data for the mlh1 rad18 strain (AID 175); details: S. cerevisiae mlh1 rad18 strain growth inhibition, stronger effect = higher value
Summary of the method: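 Compound-treated yeast growth, normalised to vehicle controls. Strain bears defined DNA repair mutations.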

[15] = NCI Yeast Anticancer Drug Screen. Data for the mgt1 strain (AID 153); details: S. cerevisiae mgt1 mutant growth inhibition, stronger effect = higher value
Summary of the method: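 Read-out: yeast growth inhibition vs vehicle control. Strain mgt1, drawn from a panel altered in DNA damage repair or cell cycle control.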

[16] = NCI Yeast Anticancer Drug Screen. Data for the rad18 strain (AID 177); details: S. cerevisiae rad18 mutant growth inhibition, stronger effect = higher value
Summary of the method: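 Inhibition values reflect reduced yeast growth compared with vehicle-treated controls, using a strain engineered with a DNA damage repair defect.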

[17] = at 5.0 µM (retest, dose inferred, filed as 0.5)
[18] = at 50.0 µM (retest, dose inferred, filed as 5.0)

Measured: growth inhibition

CSc1nnc(SC)nn1
active: [1]; at 100.0 µM 98% | [2]; at 100.0 µM 99% | [3]; at 100.0 µM 98% | [4]; [18] 98% | [4]; at 50.0 µM 82.2% | [4]; at 100.0 µM 96% | [5]; at 33.0 µM 77% | [5]; [18] 97% | [5]; at 50.0 µM 77.8% | [5]; at 100.0 µM 99% | [6]; at 33.0 µM 77% | [6]; at 100.0 µM 98% | [7]; [18] 99% | [7]; at 50.0 µM 82.8% | [8]; at 100.0 µM 98% | [9]; [18] 95% | [9]; at 50.0 µM 87.7% | [10]; at 33.0 µM 90% | [10]; [18] 98% | [10]; at 50.0 µM 93.1% | [10]; at 100.0 µM 99% | [11]; at 100.0 µM 99% | [12]; at 100.0 µM 99% | [13]; at 100.0 µM 98% | [14]; [18] 99% | [14]; at 50.0 µM 70.8%
inactive: [1]; at 1.2 µM 1% | [1]; at 3.7 µM 7% | [1]; at 11.0 µM 0% | [1]; at 33.0 µM 52% | [2]; at 1.2 µM -4% | [2]; at 3.7 µM -5% | [2]; at 11.0 µM -14% | [2]; at 33.0 µM 22% | [3]; at 1.2 µM 6% | [3]; at 3.7 µM 4% | [3]; at 11.0 µM -2% | [3]; at 33.0 µM 26% | [4]; at 1.2 µM -13% | [4]; at 3.7 µM -3% | [4]; [17] 51% | [4]; at 11.0 µM -2% | [4]; at 33.0 µM 45% | [5]; at 1.2 µM 9% | [5]; at 3.7 µM 1% | [5]; [17] 57% | [5]; at 11.0 µM 16% | [6]; at 1.2 µM -10% | [6]; at 3.7 µM 0% | [6]; at 11.0 µM 34% | [7]; [17] -10% | [8]; at 1.2 µM 12% | [8]; at 3.7 µM -6% | [8]; at 11.0 µM 15% | [8]; at 33.0 µM 31% | [9]; [17] 57% | [10]; at 1.2 µM 11% | [10]; at 3.7 µM 27% | [10]; [17] 34% | [10]; at 11.0 µM 65% | [11]; at 1.2 µM 9% | [11]; at 3.7 µM 5% | [11]; at 11.0 µM 3% | [11]; at 33.0 µM 38% | [12]; at 1.2 µM -2% | [12]; at 3.7 µM 6% | [12]; at 11.0 µM 15% | [12]; at 33.0 µM 55% | [13]; at 1.2 µM -2% | [13]; at 3.7 µM 3% | [13]; at 11.0 µM 0% | [13]; at 33.0 µM 44% | [14]; [17] 58%

Cc1sc2ccc3ccccc3c2[n+]1C
77% (active) and -4% (inactive): [4]; [18]
active: [1]; at 100.0 µM 94% | [2]; at 100.0 µM 94% | [15]; at 100.0 µM 79% | [4]; at 50.0 µM 82.6% and 95.2% | [4]; at 100.0 µM 83% | [5]; at 50.0 µM 85.8% and 91.7% | [5]; at 100.0 µM 93% | [7]; at 50.0 µM 89.2% and 97.3% | [8]; at 100.0 µM 92% | [9]; at 50.0 µM 87.2% and 77.2% | [10]; at 50.0 µM 86.6% and 89.3% | [10]; at 100.0 µM 96% | [11]; at 100.0 µM 94% | [13]; at 100.0 µM 91% | [14]; at 50.0 µM 86.7% and 96.7% | [16]; at 100.0 µM 87%
inactive: [1]; at 1.2 µM -3% | [1]; at 3.7 µM -14% | [1]; at 11.0 µM -17% | [1]; at 33.0 µM 3% | [2]; at 1.2 µM -21% | [2]; at 3.7 µM -19% | [2]; at 11.0 µM -24% | [2]; at 33.0 µM -8% | [3]; at 1.2 µM -23% | [3]; at 3.7 µM -10% | [3]; at 11.0 µM -40% | [3]; at 33.0 µM -25% | [3]; at 100.0 µM 10% | [15]; at 1.2 µM -9% | [15]; at 3.7 µM -12% | [15]; at 11.0 µM -17% | [15]; at 33.0 µM 13% | [4]; at 1.2 µM 7% | [4]; at 3.7 µM 27% | [4]; [17] 44% and -15% | [4]; at 11.0 µM 12% | [4]; at 33.0 µM 15% | [5]; at 1.2 µM -31% | [5]; at 3.7 µM -36% | [5]; [17] 49% and -26% | [5]; at 11.0 µM -17% | [5]; at 33.0 µM -11% | [5]; [18] 61% and -2% | [7]; [17] -14% and -11% | [7]; [18] 20% and 4% | [8]; at 1.2 µM -16% | [8]; at 3.7 µM -64% | [8]; at 11.0 µM -39% | [8]; at 33.0 µM -19% | [9]; [17] 47% and -10% | [9]; [18] 32% and 15% | [10]; at 1.2 µM -2% | [10]; at 3.7 µM -15% | [10]; [17] 23% and -18% | [10]; at 11.0 µM -28% | [10]; at 33.0 µM 14% | [10]; [18] 44% and 36% | [11]; at 1.2 µM -11% | [11]; at 3.7 µM 2% | [11]; at 11.0 µM -12% | [11]; at 33.0 µM 8% | [12]; at 1.2 µM -67% | [12]; at 3.7 µM -62% | [12]; at 11.0 µM -70% | [12]; at 33.0 µM -41% | [12]; at 100.0 µM 41% | [13]; at 1.2 µM 3% | [13]; at 3.7 µM 2% | [13]; at 11.0 µM 1% | [13]; at 33.0 µM 19% | [14]; [17] 32% and -17% | [14]; [18] 46% and 8% | [16]; at 1.2 µM 0% | [16]; at 3.7 µM 4% | [16]; at 11.0 µM 2% | [16]; at 33.0 µM -1%
